Laboratory results as given in PubChem BioAssay (NCI).
About 79,000 compounds went through this panel and 15% of them were active in at least one assay; those are over-represented in the sample as a whole. No stated cut-off is given here; in the data, active means growth inhibition above about 70%; inactive means the rest.

Experiments:
[1] = NCI Yeast Anticancer Drug Screen. Data for the rad50 strain (AID 155);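 further: 0% = growth of vehicle-only cultures of the same strain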; conditions: S. cerevisiae rad50 strain growth inhibition; at 50.0 µM; active compounds read high
How it was run: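 Relative growth inhibition (compound vs vehicle) was measured in yeast with a defined repair-gene alteration.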

[2] = NCI Yeast Anticancer Drug Screen. Data for the mec2-1 strain (AID 157); conditions: S. cerevisiae mec2-1 strain, at 50.0 µM, active compounds read high
How it was run: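 mec2-1 yeast strain, carrying an alteration in DNA damage repair or cell cycle control, was exposed to compounds; growth inhibition was measured relative to vehicle-treated controls.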

[3] = NCI Yeast Anticancer Drug Screen. Data for the sgs1 mgt1 strain (AID 161);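 further: 0% = growth of cultures given vehicle only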; conditions: S. cerevisiae sgs1 mgt1 strain, at 50.0 µM, active compounds read high
How it was run: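 Yeast cells carrying a defined DNA-repair defect were exposed to test compounds. Growth inhibition was measured relative to vehicle-treated controls.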

[4] = NCI Yeast Anticancer Drug Screen. Data for the cln2 rad14 strain (AID 165);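 further: 0% = growth equal to vehicle treated cultures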; conditions: S. cerevisiae cln2 rad14 strain, at 50.0 µM, active compounds read high
How it was run: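 Yeast carrying cln2 and rad14 alterations (cell cycle control and DNA damage repair) were exposed to compounds. Growth inhibition was measured against vehicle-treated controls.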

[5] = NCI Yeast Anticancer Drug Screen. Data for the bub3 strain (AID 167); conditions: S. cerevisiae bub3 mutant strain, at 50.0 µM, active compounds read high
How it was run: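 Screening used yeast with an engineered genetic alteration affecting cell cycle control. Compound-exposed cultures were compared with vehicle cultures, and reduced growth was taken as inhibition.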

[6] = NCI Yeast Anticancer Drug Screen. Data for the mlh1 rad18 strain (AID 175); conditions: S. cerevisiae mlh1 rad18 strain growth inhibition; at 50.0 µM; active compounds read high
How it was run: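 Growth inhibition of the yeast strain was measured after compound exposure and expressed relative to vehicle-treated controls. The strain carries defined defects in DNA damage repair.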

Measured: growth inhibition

CCc1c(C#N)c(=O)[nH]c(=O)n1CCN1CCN(C(=O)NCCCCCCNC(=O)N2CCN(CCn3c(CC)c(C#N)c(=O)[nH]c3=O)CC2)CC1
inactive: [1] 4.6% | [2] 2.55% | [3] -14.4% | [4] -23.6% | [5] 2.7% | [6] -26.1%

S=C(N/N=C\c1ccc(Cl)cc1Cl)Nc1ccc2cn[nH]c2c1
inactive: [1] 20% | [2] 17.2% | [3] 28.2% | [4] -38% | [5] 2% | [6] 31.8%

CCCCCCCC/C=C/CCCCCCCCCCCC(=O)O
inactive: [1] -7.6% | [2] -39.2% | [3] -1.45% | [4] -46.5% | [5] -8.9% | [6] 2.35%

COC(OC)C1(CCc2ccccc2)NC(=O)N(C)C1=O (stereo not given)
inactive: [1] -17.4% | [2] 2.2% | [3] 5.6% | [4] -19.9% | [5] 25.6% | [6] -0.65%

COc1cc([N+](=O)[O-])c(S(=O)(=O)O)cc1-n1nc(-c2ccccc2)n[n+]1-c1cc(S(=O)(=O)[O-])c([N+](=O)[O-])cc1OC
inactive: [1] -5.65% | [2] 4.15% | [3] -13.3% | [4] -22.7% | [5] -20.4% | [6] 16.2%

NC1=C(O)C(=O)C(c2ccccc2O)O1 (stereo not given)
inactive: [1] -34.6% | [2] -32.6% | [3] -19.1% | [4] -21.6% | [5] -18.6% | [6] -10.9%

CN(CC(=O)O)c1ncc2c(n1)-c1ccccc1SC2
inactive: [1] 20.5% | [2] 4.95% | [3] 5.15% | [4] 10.3% | [5] -14.3% | [6] -6.3%

O=C1CCCCCCCC(=O)Nc2ccc3nc4ccccc4c(c3c2)SCCCCCCCCCSc2c3ccccc3nc3ccc(cc23)N1
inactive: [1] 27.7% | [2] -13.2% | [3] -6.75% | [4] -13.2% | [5] -6.5% | [6] 4.2%

CC(F)(F)C(F)(F)C(=O)CC(=O)C(F)(F)F.CC(F)(F)C(F)(F)C(=O)CC(=O)C(F)(F)F.[Cu]
inactive: [1] -9.15% | [2] -20.4% | [3] -9.75% | [4] -72% | [5] 1.95% | [6] -43.6%

O=C(O)c1ccccc1C(=O)OC1CC2CCC1C2 (stereo not given)
inactive: [1] -26.2% | [2] -22.6% | [3] -10.4% | [4] 24.2% | [5] 12.6% | [6] 1.6%

CCOC(=O)c1cc2ccccc2oc1=O
inactive: [1] -15.2% | [2] 0.3% | [3] -8.75% | [4] 16.4% | [5] 9.25% | [6] 3.9%

COC(=O)c1c(C)oc(C)c1-c1ccc(OCc2ccccc2)c(OC)c1
inactive: [1] 8.7% | [2] -12.8% | [3] -35.8% | [4] 7.6% | [5] 1.25% | [6] 2.7%

O=C(O)C1Cc2c([nH]c3ccccc23)C(CCCCO)N1 (stereo not given)
inactive: [1] -31.6% | [2] -7.85% | [3] -15.9% | [4] -15.4% | [5] -26.4% | [6] -11.3%

COc1ccc(C2OCCCO2)cc1
inactive: [1] 13.5% | [2] -19.1% | [3] -6.45% | [4] -34.4% | [5] -27.4% | [6] 4.45%

COc1cc(C2SCC(=O)N2c2ccc(-n3c(-c4ccccc4)nc4ccccc4c3=O)cc2)ccc1O (stereo not given)
inactive: [1] -12.6% | [2] -8.75% | [3] 10.7% | [4] -36.2% | [5] 3.3% | [6] 22%

C(=N/OC(c1ccccc1)(c1ccccc1)c1ccccc1)/c1ccccc1
inactive: [1] 13.7% | [2] 24.2% | [3] 6.2% | [4] 7.8% | [5] 15.8% | [6] 6.45%

CCCCOB(OCCCC)OCCCC
inactive: [1] 6.1% | [2] -3.25% | [3] -12.6% | [4] 11.8% | [5] -1.65% | [6] -21.9%

COC1CCCCC(=NNC(N)=O)CCCC1 (stereo not given)
inactive: [1] -0.2% | [2] -2.65% | [3] -13.2% | [4] -44.6% | [5] -7.15% | [6] -1.15%

Nc1nc(-c2ccccc2)ns1
inactive: [1] 4.9% | [2] -44.1% | [3] 1.4% | [4] 8.4% | [5] -17.8% | [6] -2.3%

C(=C/c1ccc2c(c1)OCO2)/c1ccccc1
inactive: [1] -16.1% | [2] 10.3% | [3] 12.2% | [4] -2.85% | [5] 11% | [6] 2.9%

O=C(O)c1nc2ccccc2c(=O)[nH]1
inactive: [1] -3.4% | [2] -4.25% | [3] -9.7% | [4] -43.1% | [5] -12.2% | [6] -4.6%

COC1/C=C\OC2(C)Oc3c(C)c(O)c4c(O)c(c(/C=N\NC(=O)CC(=O)N/N=C/c5c6c(O)c7c(O)c(C)c8c(c7c5O)C(=O)C(C)(O/C=C/C(OC)C(C)C(OC(C)=O)C(C)C(O)C(C)C(O)C(C)/C=C/C=C(C)C(=O)N6)O8)c(O)c4c3C2=O)NC(=O)/C(C)=C\C=C/C(C)C(O)C(C)C(O)C(C)C(OC(C)=O)C1C (stereo not given)
inactive: [1] -4.5% | [2] 6.3% | [3] -2.2% | [4] -5.4% | [5] 6.75% | [6] -16.4%

Cc1cccc(C2=N/C(=C\c3c(O)ccc4ccccc34)C2=O)c1
inactive: [1] 6.55% | [2] 7.1% | [3] 0.9% | [4] 6.55% | [5] 10.9% | [6] -6.65%

C=CCC12CC(C)OC1=Nc1ccccc1NC2=O (stereo not given)
inactive: [1] -0.95% | [2] -1.85% | [3] -18.2% | [4] 21.1% | [5] 7.2% | [6] -9.8%

O=C1CSC(c2ccc(Cl)c([N+](=O)[O-])c2)N1c1nncs1 (stereo not given)
inactive: [1] 7.9% | [2] 4.6% | [3] 24.2% | [4] 12.7% | [5] 10% | [6] 25.1%

O=C(O)c1cc(=O)[nH]c(=S)[nH]1
inactive: [1] -18.6% | [2] 5.65% | [3] -19.5% | [4] 8.05% | [5] -9.25% | [6] -15.6%

O=S=NCCCl
inactive: [1] -14.3% | [2] -14.6% | [3] -13.2% | [4] 1.5% | [5] -10.8% | [6] 0.35%

C=CCCCOC(C)=O
inactive: [1] 5.1% | [2] -10.9% | [3] 12.5% | [4] 4% | [5] 11.9% | [6] 1.8%

O=C(O)c1sccc1-c1cccc2ccccc12
inactive: [1] 0.5% | [2] 18.6% | [3] 10.9% | [4] -13.3% | [5] -15.6% | [6] -11.8%

COC(=O)/C=C(/Nc1ccccc1C(=O)O)C(=O)OC
inactive: [1] -5.55% | [2] 20.1% | [3] -5.15% | [4] 2.85% | [5] -16.1% | [6] -21.1%

COc1ccc(CC2CCCNC2C(=O)O)cc1 (stereo not given)
inactive: [1] -1.65% | [2] -13.2% | [3] -3.55% | [4] -38.7% | [5] -16.6% | [6] 10.8%

O=C(Nc1ccccc1)c1cc2ccccc2oc1=O
inactive: [1] 6.95% | [2] -2.65% | [3] -4.5% | [4] 4.75% | [5] -13.2% | [6] 9.55%

CNc1c(F)cc(C(=O)O)cc1F
inactive: [1] -8.35% | [2] 4.5% | [3] -0.25% | [4] -16.4% | [5] -32.6% | [6] 2.15%

CC(C)CC(CCl)Cc1nc2ccccc2[nH]1 (stereo not given)
inactive: [1] 13.1% | [2] 4.05% | [3] 39.8% | [4] 14.9% | [5] 33.6% | [6] 27.5%

N#Cc1c(-c2ccccc2)cc(-c2cccs2)c(C#N)c1N
inactive: [1] 4.35% | [2] 4% | [3] 7.85% | [4] -35.3% | [5] 12.8% | [6] 21.1%

O=C(O)CCSc1nc2ccccc2s1
inactive: [1] 1.2% | [2] -9.85% | [3] 2.75% | [4] 0.3% | [5] -14.2% | [6] 19.1%

CC(=O)NNC(=S)N/C=C(/C(=O)c1ccccc1)c1ccccc1
inactive: [1] -22.7% | [2] -9.45% | [3] -16.7% | [4] 3.75% | [5] -16.4% | [6] -6.9%

CSc1nc2c(N)nc(N)nc2nc1C
inactive: [1] 5.9% | [2] 0.2% | [3] 0.75% | [4] -31.6% | [5] -16.7% | [6] 11.5%

Cc1ccc(N(CN2C(=O)CCC2=O)CS(=O)(=O)c2ccc(Cl)cc2)cc1
inactive: [1] 10.4% | [2] 3.5% | [3] -0.45% | [4] 14.7% | [5] -3.4% | [6] -19.6%

COc1ccc(Cc2ccc(OC)cc2)cc1
inactive: [1] -34.2% | [2] -5.3% | [3] 8.15% | [4] -9.15% | [5] 5.15% | [6] -15%
